ELG1 genotox: inducers of genotoxicity in HEK293T ELG1-luciferase cells. Potency, µM (highest dose often 46 µM), inactives show at the highest dose activity change, positive = activation, most hits filed as activators. AID 504466. 330,000 tested, 1.3% active. HEK293T ELG1-luciferase reporter, luminescence, 16 h; note: % of control where 0% means no effect; nearly all actives have a fitted effect of over 60% in size
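HEK293T cells expressing luciferase-tagged ELG1 were exposed to compound or DMSO vehicle for 16 hr at 37 °C and 5% CO2. Luciferase activity was then measured with ONE-Glo after 30 min at room temperature.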
Rab9 prom act: activates the Rab9 promoter. Huh7 Rab9 promoter-luciferase reporter, luminescence, 24 h. Potency, µM (titrated, usually from 9.22 µM), for inactives: top-dose activation, negative = inhibition, actives largely listed as activators. 320,000 tested, 2.8% active; note: % of control where 0% means no effect; nearly all actives have a fitted effect of over 60% in size
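Measured in stably transfected Huh7 cells bearing a Rab9 promoter–luciferase construct: 24 h compound treatment at 37 °C, followed by luminescence detection.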
NPC1 promoter act: NPC1 promoter activation; Potency, µM (titrated, usually from 9.22 µM), inactives show at the top dose activation, most hits filed as activators; 320,000 tested, 2.4% active; Huh7 NPC1 promoter luciferase reporter, 24 h; AID 485313; note: % of control where 0% means no effect; nearly all actives have a fitted effect of over 60% in size
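Luminescence read-out of NPC1 promoter-driven luciferase in stably transfected Huh7 cells; compounds delivered in DMSO and left 24 h at 37C, 5% CO2, qHTS titration format.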
SMN2 splice up: enhancers of SMN2 splice variant expression; HEK293 SMN2-luciferase splicing reporter, luminescence, 30-36 h; Potency, µM (top dose mostly 46.1 µM), without a hit: top-dose activity change, positive = activation, usual class: activators; 210,000 tested, 2.8% active; note: % of control where 0% means no effect; nearly all actives have a fitted effect of over 55% in size
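HEK293 cells carry an SMN2 […]–luciferase reporter in which exon 7 inclusion puts luciferase in frame. Cells were plated 10-12 h before compound addition, then incubated 30-36 h at 37C. ONE-Glo luminescence was read; sodium butyrate at 4.5 mM final served as control.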
FLuc modulator: inhibits or activates purified firefly luciferase, miR-21 counter-screen. purified FLuc, Km substrates, luminescence inhibition. 360,000 tested, 6.9% active. Potency, µM (series often up to 57.5 µM), without a hit: at the top dose activity change, negative = inhibition, actives largely listed as inhibitors;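 note: plate controls were vehicle for no effect and reference inhibitor for full effect; nearly all actives have a fitted effect of over 55% in size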
Target sequence (P08659 whole entry, looked up): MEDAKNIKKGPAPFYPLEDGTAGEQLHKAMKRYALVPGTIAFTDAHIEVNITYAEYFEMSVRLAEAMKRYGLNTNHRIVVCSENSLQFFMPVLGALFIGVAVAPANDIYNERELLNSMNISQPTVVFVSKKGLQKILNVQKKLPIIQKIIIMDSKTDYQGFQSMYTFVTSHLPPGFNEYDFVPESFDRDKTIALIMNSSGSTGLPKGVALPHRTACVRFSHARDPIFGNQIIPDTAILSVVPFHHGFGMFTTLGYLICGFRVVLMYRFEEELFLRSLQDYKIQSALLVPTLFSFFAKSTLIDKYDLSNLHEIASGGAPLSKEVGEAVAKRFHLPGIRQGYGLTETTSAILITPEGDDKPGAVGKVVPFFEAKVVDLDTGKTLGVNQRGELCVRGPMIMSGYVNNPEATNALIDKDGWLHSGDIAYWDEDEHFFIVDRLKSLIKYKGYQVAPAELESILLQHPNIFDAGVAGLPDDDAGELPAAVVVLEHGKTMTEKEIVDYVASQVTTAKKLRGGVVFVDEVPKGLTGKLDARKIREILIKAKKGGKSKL
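Purified P. pyralis luciferase (10nM final) with 10uM D-luciferin and 10uM ATP (Km levels) in 50mM Tris acetate pH 7.5, 10mM Mg acetate, 0.01% Tween-20, 0.05% BSA; qHTS 6-point titration, ~60 µM downward; luminescence read.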
Luc counter: counter-screen: inhibitors of Kinase-Glo firefly luciferase. Potency, µM (titrated, usually from 38.3 µM), without a hit: top-dose activity change, negative = inhibition, actives largely listed as inhibitors. 200,000 tested, 0.28% active. AID 1379. Kinase-Glo luciferase, ATP luminescence, 8 min; note: % is set by controls: 0 for no effect and ±100 for the full control effect; nearly all actives have a fitted effect of over 60% in size
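Inhibition of Kinase-Glo luciferase light generation was assessed at 10 uM ATP in pH 7.2 imidazole buffer, with luminescence measured after eight minutes at ambient temperature.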
* = called active by the depositor; [ ] = another dose, or the depositor's remark. A selection: hits, their analogues and other compounds. The true share with any hit is near 7.4%. Calls come from the whole dose curve; as a rule, active = well fitted curve in the direction sought with a large enough effect; inconclusive = small, poorly fitted or top-dose-only effect, or another doubt; inactive = no such curve, though single readings can be large; an effect the other way counts as inactive or inconclusive. Potency is the fitted concentration of half-maximal effect.

For O=C(CSc1nc2ccccc2[nH]1)c1ccccc1F the results were ELG1 genotox inconclusive, Rab9 prom act 1.58µM*, NPC1 promoter act 1.41µM* and FLuc modulator 8.49µM*.
O=C(Nc1ccccc1)c1ccc(-c2ccccc2)s1 was read as ELG1 genotox 5.17µM*, Rab9 prom act inconclusive, NPC1 promoter act inconclusive, SMN2 splice up 2.3%, FLuc modulator 1.69µM* and Luc counter -4.3%.
For COc1ccc(-c2nnc(-c3ccc(OCC(C)C)cc3)o2)cc1 the results were ELG1 genotox 1.3%, Rab9 prom act 4.2%, NPC1 promoter act 2.7%, SMN2 splice up -14.7%, FLuc modulator inconclusive and Luc counter 4.7%.
Cc1csc(NC(=O)C2COc3ccccc3O2)n1 (stereo not given) was read as ELG1 genotox 0.517µM*, Rab9 prom act 0.447µM*, NPC1 promoter act inconclusive, SMN2 splice up inconclusive, FLuc modulator 1.2µM* and Luc counter -12.4%.
For Cc1ccc(C(=O)CNc2ccccc2C)cc1 the results were ELG1 genotox inconclusive, Rab9 prom act 24.2%, NPC1 promoter act 16.8%, SMN2 splice up -2.6%, FLuc modulator 6.01µM* and Luc counter -4.8%.
`Cc1cc2nc(/C(C#N)=C\c3ccc(-c4ccccc4C(=O)O)o3)[nH]c2cc1C` gave ELG1 genotox 2.5%, Rab9 prom act 5.1%, NPC1 promoter act 17.7% and FLuc modulator 1.51µM*.
Screening O[C@@H](COc1cccc2ccccc12)CN1CCOCC1 returned SMN2 splice up -16.5%[9.22 µM] and Luc counter -3.6%[7.66 µM].
For Clc1ccc(-c2nc3ccncc3[nH]2)cc1 the results were ELG1 genotox inconclusive, Rab9 prom act inconclusive, NPC1 promoter act inconclusive, SMN2 splice up 11.2µM*, FLuc modulator 10.7µM* and Luc counter inconclusive.
Screening COCCn1c(/C=C/c2ccccc2)nc2ccccc21 returned ELG1 genotox inconclusive, Rab9 prom act 2µM*, NPC1 promoter act 2.24µM*, SMN2 splice up 11.2µM*, FLuc modulator 1.69µM* and Luc counter inconclusive.
O=C(CCc1cn(Cc2ccccc2Cl)c2ccccc12)NC1CCCCC1 was read as FLuc modulator 2.5%.
Screening C/C(=N\OC(=O)c1c(-c2c(F)cccc2Cl)noc1C)c1nccs1 returned ELG1 genotox -0.9%, Rab9 prom act -2.5%, NPC1 promoter act -8.5%, FLuc modulator 7.0% and Luc counter 4.9%.
`CCc1ccc(NC(=O)c2ccc(-c3ccccc3)s2)cc1` gave FLuc modulator 0.1%.
Screening COc1ccc(NC(=O)c2ccc(COc3ccccc3)o2)c(OC)c1 returned ELG1 genotox -2.7%, Rab9 prom act -3.4%, NPC1 promoter act -2.0% and FLuc modulator -8.2%.
Screening COc1ccc(C)cc1S(=O)(=O)Nc1cccc(-c2ccc(N3CCC(C)CC3)nn2)c1 returned FLuc modulator 2.39µM*.
`CCOC(=O)C(C)Sc1nnc(NC(=O)c2ccc3c(c2)OCO3)s1` (stereo not given) gave ELG1 genotox 13.1%, Rab9 prom act -5.2%, NPC1 promoter act 3.2%, SMN2 splice up 17.5%, FLuc modulator 16.9µM* and Luc counter -0.5%.
For Fc1ccc(C2=Nc3cccc4cccc(c34)N2)cc1 the results were ELG1 genotox 1.3%, Rab9 prom act inconclusive, NPC1 promoter act 15.8%, SMN2 splice up -14.1%, FLuc modulator 15.1µM* and Luc counter -3.7%.
Screening CCOC(=O)Cc1ccc(NC(=O)N2CCOc3ccc(C)cc32)cc1 returned FLuc modulator 2.6%.
Screening NC(=S)Cc1nc2n(n1)Cc1ccccc1-2 returned ELG1 genotox 5.2%, Rab9 prom act -8.4%, NPC1 promoter act 0.2%, SMN2 splice up -7.6%, FLuc modulator 2.6% and Luc counter -4.8%.
Screening O=C(CCN1C(=O)/C(=C/c2ccccc2)SC1=S)Nc1ccccn1 returned ELG1 genotox -1.9%, Rab9 prom act -3.7%, NPC1 promoter act -1.1% and FLuc modulator -11.9%.
`O=C(N/N=C/c1cccnc1)c1cccc(N2CCCC2=O)c1` gave ELG1 genotox 15.0%, Rab9 prom act 29.4%, NPC1 promoter act 7.7% and FLuc modulator inconclusive.
Screening C[C@@H](C[N+](C)(C)C)OC(N)=O returned SMN2 splice up -9.4%[20.6 µM] and Luc counter -1.4%[17.1 µM].
Screening CCc1ccc(NC(=O)N2CCOc3ccc(Cl)cc32)cc1 returned FLuc modulator -17.3%.
Cc1cccc(NS(=O)(=O)c2ccc3c(c2)CCN3C(=O)C2CCC2)c1 was read as SMN2 splice up -58.1% and FLuc modulator -12.3%.
For Cc1nn2cc(-c3ccc(-c4ccccc4)cc3)nc2s1 the results were ELG1 genotox 0.82µM*, Rab9 prom act inconclusive, NPC1 promoter act 0.631µM*, SMN2 splice up inconclusive, FLuc modulator 0.536µM* and Luc counter 6.5%.
For Cc1ccc(Cl)cc1N1CCN(C(=O)CCS(=O)(=O)c2ccc3c(c2)oc(=O)n3C)CC1 the results were FLuc modulator -8.1%.
O=S(=O)(Cc1ccc(Cl)cc1)N1CCN(Cc2ccccc2)CC1 was read as ELG1 genotox 1.4%, Rab9 prom act 1.5%, NPC1 promoter act -9.3%, SMN2 splice up -0.1%, FLuc modulator 3.5% and Luc counter 3.9%.
For CCOc1ccc(NC(=O)CCC(=O)NNC(=O)COc2ccc(C)cc2Br)cc1 the results were ELG1 genotox inconclusive, Rab9 prom act inconclusive, NPC1 promoter act inconclusive and FLuc modulator 2.13µM*.
`CCOc1cnc(-c2ccccc2F)o1` gave ELG1 genotox 7.8%, Rab9 prom act -2.8%, NPC1 promoter act 0.2%, SMN2 splice up 18.9%, FLuc modulator 16.9µM* and Luc counter -2.4%.
For O=C(Nc1ccc(-c2nc3ccccc3[nH]2)cc1)C1CCCO1 (stereo not given) the results were ELG1 genotox 0.411µM*, Rab9 prom act 0.316µM*, NPC1 promoter act 0.355µM*, SMN2 splice up 2.24µM*, FLuc modulator 1.2µM* and Luc counter 3.98µM*.

High-throughput results deposited in PubChem BioAssay by National Center for Advancing Translational Sciences (NCATS).
